Laboratory results reported in PubChem BioAssay (NCI).
This is part of a sample that, as a whole, favours compounds with a hit. Of some 83,000 tested, about 20% had one in any assay.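 Single-concentration screen, 48 h exposure, 96-well plates. Endpoint: percent growth. Below 10 = active.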 Activity calls are given as the source filed them.

Columns and labels:
Assay in all cases: NCI-60 one-dose screen, 48 h (100 = growth as untreated, 0 = no growth, -100 = all killed)
Conditions in all cases: 10 µM unless noted
HCT-15 colon = system: HCT-15 colon
HT29 colon = system: HT29 colon
SNB-19 CNS = system: SNB-19 CNS
U251 CNS = system: U251 CNS
PC-3 prostate = system: PC-3 prostate
SK-MEL-5 melanoma = system: SK-MEL-5 melanoma
UACC-62 melanoma = system: UACC-62 melanoma
LOX IMVI melanoma = system: LOX IMVI melanoma
SK-MEL-28 melanoma = system: SK-MEL-28 melanoma
SK-MEL-2 melanoma = system: SK-MEL-2 melanoma
EKVX NSCLC = system: EKVX NSCLC
SN12C renal = system: SN12C renal
UO-31 renal = system: UO-31 renal
TK-10 renal = system: TK-10 renal
ACHN renal = system: ACHN renal
CAKI-1 renal = system: CAKI-1 renal
A498 renal = system: A498 renal
CCRF-CEM leukemia = system: CCRF-CEM leukemia
MOLT-4 leukemia = system: MOLT-4 leukemia

Measured: growth

C=C1C(=O)O[C@H]2[C@H]1CC/C(Cn1cc(CNC(=O)/C=C/c3c[nH]c4ccccc34)nn1)=C\CC[C@@]1(C)O[C@@H]21
inactive: HCT-15 colon 94.4% | HT29 colon 92.4% | SNB-19 CNS 91.5% | U251 CNS 94.3% | PC-3 prostate 95.3% | SK-MEL-5 melanoma 83.8% | UACC-62 melanoma 87.6% | LOX IMVI melanoma 67.3% | SK-MEL-28 melanoma 91.7% | SK-MEL-2 melanoma 90.9% | EKVX NSCLC 99.5% | SN12C renal 88.4% | UO-31 renal 92.6% | TK-10 renal 123% | ACHN renal 94% | CAKI-1 renal 88.9% | A498 renal 98.9% | MOLT-4 leukemia 89.5%
active: CCRF-CEM leukemia 1.25%

NC1=C(/C(N)=N/O)C(c2ccccc2)c2ccc3ccccc3c2O1 (configuration not stated)
inactive: SNB-19 CNS 24.8% | U251 CNS 19.6% | PC-3 prostate 20.4% | UACC-62 melanoma 19.8% | LOX IMVI melanoma 22.7% | SK-MEL-28 melanoma 49.8% | SK-MEL-2 melanoma 44.7% | EKVX NSCLC 29.1% | SN12C renal 24.2% | UO-31 renal 38.6% | TK-10 renal 74.4% | ACHN renal 28.2% | CAKI-1 renal 26% | CCRF-CEM leukemia 14.4% | MOLT-4 leukemia 27.2%
active: HCT-15 colon 5.04% | HT29 colon 6.2% | SK-MEL-5 melanoma -44.5% | A498 renal -8.95%

CCN1CCN(CC(=O)N2c3cccc4cccc(c34)N(C(=O)CN3CCN(CC)CC3)C2c2cn(-c3ccccc3)nc2-c2cccc([N+](=O)[O-])c2)CC1
inactive: PC-3 prostate 21.6% | EKVX NSCLC 36.5% | A498 renal 74.7%
active: HCT-15 colon -45.5% | HT29 colon -41.5% | SNB-19 CNS 8% | U251 CNS -82.1% | SK-MEL-5 melanoma -92.5% | UACC-62 melanoma -82.4% | LOX IMVI melanoma -82.1% | SK-MEL-28 melanoma -87.6% | SK-MEL-2 melanoma -9.31% | SN12C renal -53% | TK-10 renal -41.4% | ACHN renal -43.6% | CAKI-1 renal -5.5% | CCRF-CEM leukemia -33.6% | MOLT-4 leukemia -33.7%

O=C1c2c(Cl)c(Cl)c(Cl)c(Cl)c2C(=O)C2(Cl)CC=CCC12Cl (configuration not stated)
inactive: SNB-19 CNS 13.5% | SK-MEL-5 melanoma 57.3% | UACC-62 melanoma 32.6% | EKVX NSCLC 98.7% | SN12C renal 24.4% | A498 renal 104%
active: HCT-15 colon -74.2% | HT29 colon -39.2% | U251 CNS -30.2% | PC-3 prostate -55.4% | LOX IMVI melanoma -84.3% | SK-MEL-28 melanoma -58.8% | SK-MEL-2 melanoma -49.4% | TK-10 renal -92.5% | ACHN renal -81% | CAKI-1 renal -15.1%

C=CCSc1n[nH]c(-c2cccs2)n1
active: SK-MEL-2 melanoma 3.39%
inactive: HCT-15 colon 103% | HT29 colon 102% | SNB-19 CNS 103% | U251 CNS 99.3% | PC-3 prostate 108% | SK-MEL-5 melanoma 104% | UACC-62 melanoma 101% | LOX IMVI melanoma 99.8% | SK-MEL-28 melanoma 129% | EKVX NSCLC 108% | SN12C renal 97.2% | UO-31 renal 118% | TK-10 renal 121% | ACHN renal 105% | A498 renal 101% | CCRF-CEM leukemia 94.6% | MOLT-4 leukemia 99.5%

CC(C)(C)n1cc(-c2ccnc(NCCNS(=O)(=O)c3ccc(C(F)(F)F)cc3)c2)c(-c2cccc(O)c2)n1
inactive: HCT-15 colon 11.7% | HT29 colon 12.4% | SNB-19 CNS 70.5% | U251 CNS 36.8% | PC-3 prostate 25.4% | SK-MEL-5 melanoma 20.9% | UACC-62 melanoma 64.1% | LOX IMVI melanoma 25.8% | SK-MEL-28 melanoma 51.3% | SK-MEL-2 melanoma 66.5% | EKVX NSCLC 52.2% | SN12C renal 52.8% | UO-31 renal 48.1% | TK-10 renal 98.7% | ACHN renal 57.1% | CAKI-1 renal 65.9% | A498 renal 55.1% | CCRF-CEM leukemia 46.1% | MOLT-4 leukemia 28.9%

C=C(C)[C@@H]1CC[C@]2(C(=O)O)CC[C@]3(C)[C@H](CC[C@@H]4[C@@]5(C)C[C@@H](CC#Cc6ccc(C(F)(F)F)cc6)[C@H](O)C(C)(C)[C@@H]5CC[C@]43C)[C@@H]12
inactive: HCT-15 colon 36.2% | HT29 colon 15.7% | SNB-19 CNS 30.8% | EKVX NSCLC 24.3% | SN12C renal 17.6% | UO-31 renal 41% | TK-10 renal 38.2% | ACHN renal 31.2% | CAKI-1 renal 50%
active: U251 CNS -4.28% | PC-3 prostate -52.2% | SK-MEL-5 melanoma -32.9% | UACC-62 melanoma -31.5% | LOX IMVI melanoma -53.5% | SK-MEL-28 melanoma -40.8% | SK-MEL-2 melanoma -27% | A498 renal -36.1% | CCRF-CEM leukemia -2.71% | MOLT-4 leukemia 4.32%

N=c1ccc2nc3ccc(N)cc3sc-2c1
active: SNB-19 CNS 4.78% | U251 CNS 6.47% | PC-3 prostate 7.2% | SK-MEL-5 melanoma -80.3% | LOX IMVI melanoma 3.98% | SN12C renal 6.7% | MOLT-4 leukemia 8.58%
inactive: HCT-15 colon 27.3% | HT29 colon 41.3% | UACC-62 melanoma 16.4% | SK-MEL-28 melanoma 57.1% | SK-MEL-2 melanoma 50.9% | EKVX NSCLC 47.9% | UO-31 renal 69.1% | TK-10 renal 11.9% | ACHN renal 55.2% | CAKI-1 renal 46.4% | A498 renal 70.6% | CCRF-CEM leukemia 21.3%

Cn1cnc2c(N3CCN(C(=O)OCc4ccc5c(Cl)cc(Cl)c(O)c5n4)CC3)nc(Cl)nc21
inactive: HCT-15 colon 30.5% | HT29 colon 113% | SNB-19 CNS 60.3% | U251 CNS 38.6% | PC-3 prostate 54.8% | SK-MEL-5 melanoma 41.6% | UACC-62 melanoma 53.7% | LOX IMVI melanoma 44.5% | SK-MEL-28 melanoma 68.5% | SK-MEL-2 melanoma 81% | EKVX NSCLC 66.9% | SN12C renal 63% | UO-31 renal 48.2% | TK-10 renal 96% | ACHN renal 48.4% | CAKI-1 renal 63.8% | A498 renal 62.7% | CCRF-CEM leukemia 37.6% | MOLT-4 leukemia 59.5%

N/C(=N\C(N)=N\c1nc2ccccc2s1)c1ccncc1
inactive: HCT-15 colon 35.3% | HT29 colon 27.7% | SNB-19 CNS 69.5% | U251 CNS 71% | PC-3 prostate 73.9% | SK-MEL-5 melanoma 59% | UACC-62 melanoma 44.6% | LOX IMVI melanoma 55.8% | SK-MEL-28 melanoma 66.9% | SK-MEL-2 melanoma 41% | EKVX NSCLC 78.9% | SN12C renal 72.6% | UO-31 renal 64.2% | TK-10 renal 109% | ACHN renal 75.8% | CAKI-1 renal 44.9% | CCRF-CEM leukemia 63% | MOLT-4 leukemia 45.2%

NC1=NC(SCc2ccccc2CCl)c2ncn(Cc3ccccc3CCl)c2N1 (configuration not stated)
inactive: HCT-15 colon 76.5% | HT29 colon 14.4% | SNB-19 CNS 74.7% | U251 CNS 36.8% | PC-3 prostate 78.6% | SK-MEL-5 melanoma 48.4% | UACC-62 melanoma 34.2% | SK-MEL-28 melanoma 65.2% | EKVX NSCLC 77.9% | SN12C renal 37.8% | UO-31 renal 61.3% | TK-10 renal 56.2% | ACHN renal 31.8% | CAKI-1 renal 32.4% | MOLT-4 leukemia 14.5%
active: LOX IMVI melanoma -80.2% | SK-MEL-2 melanoma -4.24% | CCRF-CEM leukemia 7.36%

COc1cc2c(=O)n(C3CCCCCC3)c3c4cc[nH]c4ncc3c2cc1OC
inactive: HCT-15 colon 62.9% | HT29 colon 79.9% | SNB-19 CNS 85.1% | U251 CNS 67% | PC-3 prostate 78.1% | SK-MEL-5 melanoma 87.2% | UACC-62 melanoma 99.9% | LOX IMVI melanoma 60.8% | SK-MEL-28 melanoma 105% | SK-MEL-2 melanoma 90.3% | EKVX NSCLC 91.8% | SN12C renal 55.6% | UO-31 renal 81.2% | TK-10 renal 96.3% | ACHN renal 70.5% | CAKI-1 renal 73.7% | A498 renal 24.6% | CCRF-CEM leukemia 51.1% | MOLT-4 leukemia 40.9%

O=C(NS(=O)(=O)c1ccccc1)n1cc(-c2ccncc2)c(-c2ccc(Cl)c(O)c2)n1
inactive: HCT-15 colon 103% | HT29 colon 100% | SNB-19 CNS 111% | U251 CNS 110% | PC-3 prostate 93.4% | SK-MEL-5 melanoma 100% | UACC-62 melanoma 59% | LOX IMVI melanoma 79.9% | SK-MEL-28 melanoma 63% | SK-MEL-2 melanoma 64% | EKVX NSCLC 104% | SN12C renal 97.4% | UO-31 renal 112% | TK-10 renal 101% | ACHN renal 86.8% | CAKI-1 renal 99% | A498 renal 106% | CCRF-CEM leukemia 89.8% | MOLT-4 leukemia 82.7%

CCN(CC)c1ccc2[nH]c3c(C(N)=O)cc(=O)c(=O)c=3oc2c1
inactive: SNB-19 CNS 17.6% | PC-3 prostate 13.4% | SK-MEL-28 melanoma 13.2% | A498 renal 46.2%
active: HCT-15 colon 1.73% | HT29 colon 5.89% | U251 CNS -4.95% | SK-MEL-5 melanoma -84.7% | UACC-62 melanoma -24.4% | LOX IMVI melanoma 3.27% | SK-MEL-2 melanoma -19.4% | EKVX NSCLC -10.4% | SN12C renal -4.55% | UO-31 renal -28.8% | TK-10 renal 2.91% | ACHN renal -8.77% | CAKI-1 renal -33.2% | MOLT-4 leukemia 1.5%

CC(=O)OC[C@]12CC[C@H]3[C@@H](C[C@H]4O[C@]45CC=CC(=O)[C@]35C)[C@]1(O)CC[C@@]2(O)[C@@](C)(O)C1CC(C)=C(C)C(=O)O1 (some centres not stated)
active: HCT-15 colon 0% | HT29 colon -21.2% | SNB-19 CNS 5.89% | U251 CNS -14.5% | PC-3 prostate 2.94% | SK-MEL-5 melanoma -78.7% | UACC-62 melanoma -71.1% | LOX IMVI melanoma -74.9% | SK-MEL-28 melanoma -49.9% | SK-MEL-2 melanoma -22.6% | EKVX NSCLC -14.1% | SN12C renal -39.2% | UO-31 renal -18.5% | TK-10 renal -55% | ACHN renal -64.1% | CAKI-1 renal -63.7% | A498 renal -76.2% | CCRF-CEM leukemia -8.89% | MOLT-4 leukemia 7.75%
